The whole screen tested about 5,500 compounds, of which about 2,000 (36%) were called active. Inconclusive results (about 18%) are left out. No stated cut-off is given here; in the data, active means normalized growth mostly below about 0.91 (no sharp cut-off); inconclusive means no clear call, values can overlap the other calls; inactive means mostly above about 0.92. The list shows a part of the results.
Assay: chemical genetic growth profiling, strain panel (AID 1159580);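 further: tested at 20 µM; growth read once vehicle control cultures reached saturation at 30 °C; 1 = growth at the plate median or of vehicle wells; lower values mean less growth of the strain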
Conditions: S. cerevisiae deletion strains, growth OD
[1] = locus YAL021C, strain ccr4, hits give low values
[2] = locus YAL026C, strain drs2, hits give low values
[3] = locus YAL030W, strain snc1, hits give low values
[4] = locus YBL061C, strain skt5, hits give low values
[5] = locus YBR009C, strain hhf1, hits give low values
[6] = locus YBR023C, strain chs3, hits give low values
[7] = locus YBR171W, strain sec66, hits give low values
[8] = locus YBR231C, strain swc5, hits give low values
[9] = locus YBR279W, strain paf1, hits give low values
[10] = locus YCL011C, strain gbp2, hits give low values
[11] = locus YCL016C, strain dcc1, hits give low values
[12] = locus YCL061C, strain MRC1, hits give low values
[13] = locus YCL069W, strain vba3, hits give low values
[14] = locus YCR088W, strain abp1, hits give low values
[15] = locus YDL005C, strain med2, hits give low values
[16] = locus YDL040C, strain nat1, hits give low values
[17] = locus YDR001C, strain nth1, hits give low values
[18] = locus YDR069C, strain doa4, hits give low values
[19] = locus YDR137W, strain rgp1, hits give low values
[20] = locus YDR159W, strain sac3, hits give low values
[21] = locus YDR297W, strain sur2, hits give low values
[22] = locus YDR334W, strain swr1, hits give low values
[23] = locus YDR335W, strain msn5, hits give low values
[24] = locus YDR392W, strain spt3, hits give low values
[25] = locus YEL003W, strain gim4, hits give low values
[26] = locus YEL037C, strain rad23, hits give low values
[27] = locus YEL061C, strain CIN8 (second series), hits give low values
[28] = locus YER015W, strain faa2, hits give low values
[29] = locus YER016W, strain bim1, hits give low values
[30] = locus YER111C, strain swi4, hits give low values
[31] = locus YER155C, strain BEM2 (second series), hits give low values
[32] = locus YFR010W, strain ubp6, hits give low values
[33] = locus YGL167C, strain pmr1, hits give low values
[34] = locus YGL173C, strain kem1, hits give low values
[35] = locus YGL227W, strain vid30, hits give low values
[36] = locus YGL240W, strain doc1, hits give low values
[37] = locus YGL253W, strain hxk2, hits give low values
[38] = locus YHR013C, strain ard1, hits give low values
[39] = locus YHR027C, strain rpn1, hits give low values
[40] = locus YHR030C, strain SLT2, hits give low values
[41] = locus YHR079C, strain IRE1, hits give low values
[42] = locus YHR142W, strain chs7, hits give low values
[43] = locus YJL092W, strain hpr5, hits give low values
[44] = locus YJL095W, strain BCK1 (second series), hits give low values
[45] = locus YJL095W, strain BCK1, hits give low values
[46] = locus YJL115W, strain asf1, hits give low values
[47] = locus YJL129C, strain trk1, hits give low values
[48] = locus YJL154C, strain vps35, hits give low values
[49] = locus YJL164C, strain tpk1, hits give low values
[50] = locus YJL166W, strain qcr8, hits give low values
[51] = locus YJL187C, strain SWE1, hits give low values
[52] = locus YJR066W, strain TOR1, hits give low values
[53] = locus YKL160W, strain elf1, hits give low values
[54] = locus YKR026C, strain gcn3, hits give low values
[55] = locus YKR091W, strain srl3, hits give low values
[56] = locus YLL001W, strain dnm1, hits give low values
[57] = locus YLL026W, hits give low values
[58] = locus YLL041C, strain sdh2, hits give low values
[59] = locus YLR027C, strain aat2, hits give low values
[60] = locus YLR113W, strain HOG1, hits give low values
[61] = locus YLR221C, strain rsa3, hits give low values
[62] = locus YLR258W, strain gsy2, hits give low values
[63] = locus YLR262C, strain YPT6 (second series), hits give low values
[64] = locus YLR320W, strain mms22, hits give low values
[65] = locus YLR342W, strain FKS1, hits give low values
[66] = locus YLR357W, strain rsc2, hits give low values
[67] = locus YLR370C, strain arc18, hits give low values
[68] = locus YLR384C, strain iki3, hits give low values
[69] = locus YML120C, strain ndi1, hits give low values
[70] = locus YMR058W, strain fet3, hits give low values
[71] = locus YMR125W, strain sto1, hits give low values
[72] = locus YMR129W, hits give low values
[73] = locus YMR205C, strain PFK2, hits give low values
[74] = locus YMR231W, strain pep5, hits give low values
[75] = locus YNL071W, strain lat1, hits give low values
[76] = locus YNL183C, strain NPR1, hits give low values
[77] = locus YNL209W, strain ssb2, hits give low values
[78] = locus YNL248C, strain rpa49, hits give low values
[79] = locus YNL322C, strain KRE1 (second series), hits give low values
[80] = locus YNR049C, strain mso1, hits give low values
[81] = locus YOR001W, strain rrp6, hits give low values
[82] = locus YOR070C, strain gyp1, hits give low values
[83] = locus YOR080W, strain dia2, hits give low values
[84] = locus YOR083W, strain WHI5, hits give low values
[85] = locus YOR106W, strain vam3, hits give low values
[86] = locus YOR231W, strain MKK1, hits give low values
[87] = locus YOR265W, strain rbl2, hits give low values
[88] = locus YOR270C, strain vph1, hits give low values
[89] = locus YOR290C, strain snf2, hits give low values
[90] = locus YPL051W, strain arl3, hits give low values
[91] = locus YPL078C, strain atp4, hits give low values
[92] = locus YPL106C, strain sse1, hits give low values
[93] = locus YPL240C, strain hsp82, hits give low values
[94] = locus YPL256C, strain CLN2, hits give low values

Measured: normalized growth

Nc1nc(F)nc2c1ncn2[C@@H]1O[C@H](COP(=O)(O)O)[C@@H](O)[C@@H]1O
inactive: [1] 0.989 | [2] 0.999 | [3] 1 | [4] 0.997 | [5] 1.01 | [6] 0.999 | [7] 1 | [8] 0.999 | [9] 1 | [10] 0.994 | [11] 0.997 | [12] 0.989 | [13] 0.993 | [14] 0.992 | [15] 0.984 | [16] 0.997 | [17] 0.993 | [18] 0.997 | [19] 1 | [20] 0.985 | locus YDR195W, strain ref2 0.968 | [21] 1.01 | [22] 0.991 | [23] 0.997 | [24] 0.976 | [25] 0.995 | [26] 0.993 | [27] 0.994 | [28] 0.995 | [29] 0.993 | [30] 1 | [31] 0.993 | [32] 1.01 | [33] 0.989 | [34] 1 | [35] 0.992 | [36] 0.984 | [37] 0.998 | [38] 0.99 | [39] 0.986 | [40] 1.03 | [41] 1.04 | [42] 0.991 | [43] 0.982 | [44] 0.994 | [45] 0.993 | [46] 0.991 | [47] 0.994 | [48] 0.998 | [49] 0.982 | [50] 1 | [51] 0.989 | [52] 0.967 | [53] 1 | [54] 0.977 | [55] 0.997 | [56] 0.987 | [57] 0.989 | [58] 0.997 | [59] 1 | [60] 0.979 | [61] 1 | [62] 0.992 | [63] 1 | [64] 0.968 | [65] 0.999 | [66] 0.994 | [67] 0.998 | [68] 0.982 | [69] 1.01 | [70] 1 | [71] 0.981 | [72] 1.01 | [73] 0.975 | [74] 0.995 | [75] 0.995 | [76] 0.96 | [77] 1 | [78] 0.996 | [79] 0.99 | [80] 0.995 | [81] 1 | [82] 1 | [83] 0.989 | [84] 1 | [85] 1.02 | [86] 1.04 | [87] 1 | [88] 0.977 | [89] 0.979 | [90] 1 | [91] 0.991 | [92] 1 | [93] 1.01 | [94] 1.03

Clc1ccccc1CN1CCc2sccc2C1
inactive: [1] 1.01 | [2] 1.01 | [3] 1.01 | [4] 1 | [5] 1.01 | [6] 1.01 | [7] 1.02 | [8] 1.02 | [9] 1.02 | [10] 1.01 | [11] 1.01 | [12] 1.01 | [13] 1.01 | [14] 1 | [15] 1.03 | [16] 1.01 | [17] 1.01 | [18] 1 | [19] 0.879 | [20] 1.03 | locus YDR195W, strain ref2 1.05 | [21] 1.01 | [22] 1.01 | [23] 1.01 | [24] 0.77 | [25] 1.01 | [26] 0.985 | [27] 1 | [28] 1.01 | [29] 1.01 | [30] 1.01 | [31] 0.928 | [32] 0.995 | [33] 1 | [34] 1.01 | [35] 1.02 | [36] 0.947 | [37] 1 | [38] 1.07 | [39] 1.01 | [40] 1.04 | [41] 1.03 | [42] 0.961 | [43] 1 | [44] 1.01 | [45] 0.985 | [46] 1 | [47] 0.973 | [48] 1.01 | [49] 0.994 | [50] 0.981 | [51] 1.01 | [52] 0.969 | [53] 0.987 | [54] 0.994 | [55] 1.01 | [56] 1.02 | [57] 1.01 | [58] 1 | [59] 1.01 | [60] 0.98 | [61] 0.983 | [62] 1.01 | [63] 0.884 | [64] 0.927 | [65] 1.01 | [66] 1.04 | [67] 1.01 | [68] 1.01 | [69] 0.986 | [70] 1.01 | [71] 1.04 | [72] 1.01 | [73] 0.998 | [74] 1.01 | [76] 0.949 | [77] 1.01 | [78] 0.953 | [79] 1.01 | [80] 1.01 | [81] 0.988 | [82] 1 | [83] 1.01 | [84] 0.982 | [85] 0.977 | [86] 1.02 | [87] 1.01 | [88] 0.952 | [89] 1 | [90] 0.973 | [91] 0.964 | [92] 1.01 | [93] 1 | [94] 1.02
active: [75] 0.906

Reference: PubChem BioAssay AID1159580 (chemical genetic matrix, 2015)
